Sm TGR inh: inhibitors of Schistosoma mansoni thioredoxin glutathione reductase | Q962Y6 | purified TGR, DTNB reduction, TNB absorbance 405 nm | Potency, µM (series often up to 114 µM), usual class: inhibitors | actives 3% (n = 360,000) | AID 485364; also: nearly all actives have a fitted effect of over 60% in size
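First, TGR (20 nM dispensed) and NADPH were mixed with compound. Second, a 15 min room-temperature incubation followed. Third, further NADPH and then DTNB were added to start the reaction. Finally, TNB absorbance was monitored kinetically.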
SARS PLpro yeast-1: SARS-CoV PLP inhibition in yeast. Potency, µM (highest dose often 32.9 µM), most hits filed as activators. S. cerevisiae expressing SARS-CoV PLpro, growth rescue. AID 485353. actives 0.19% (n = 330,000); calls by dose curve; also: nearly all actives have a fitted effect of over 55% in size
HCV inh: HCV inhibition. Potency, µM (series often up to 41.8 µM), usual class: inhibitors. actives 3.4% (n = 340,000). Huh7.5.1 HCVcc-Cre infection, luciferase reporter, 44 h
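Cells seeded at 1,000/well and cultured 4 h, then compounds added followed by HCVcc-Cre virus (~0.5 moi). After 44 h further culture, luciferase substrate was added, plates held 15 min at room temperature, and luminescence read for 15 sec.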
HCMV inh: human cytomegalovirus inhibition; HFF cells, HCMV-luciferase reporter, 72 h; active compounds read low; activity change, negative = inhibition, % at 57.5 µM; actives 4.5% (n = 410,000); AID 1259415; in the data active = activity change below about -60%; inconclusive = no clear call, values can overlap the other calls; inactive = above about -39%
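Human foreskin fibroblasts infected with luciferase-reporter HCMV at MOI 1 PFU/cell, compounds at two doses. Luciferase measured 72 h post infection; normalized to buffer-only basal and Salinomycin (10uM) controls.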
Pf growth 96h: inhibits malaria parasite growth, 96 h; P. falciparum luciferase reporter growth, 96 h; Potency, µM (highest dose often 28.7 µM), actives largely listed as inhibitors; actives 6.9% (n = 320,000)
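Readout is luminescence from an integrated firefly luciferase in P. falciparum. Red cells, 2% hematocrit and 0.05% parasitemia final, were cultured with compound through two parasite generations (96 hours) at 37 C, 5% CO2.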
Pf growth 48h: P. falciparum growth inhibition at 48 hours (one generation); P. falciparum luciferase growth in erythrocytes, 48 h; Potency, µM (top dose mostly 28.7 µM), actives largely listed as inhibitors; actives 5.9% (n = 310,000)
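Read-out is firefly luciferase luminescence from an integrated reporter in P. falciparum, so falling signal marks reduced parasite growth. Infected erythrocytes were at 2% hematocrit and 0.1% parasitemia (final) in Albumax-supplemented RPMI 1640.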
SARS PLpro yeast-2: Validates SARS-CoV PLpro inhibitor hits in yeast; calls only; yeast expressing SARS-CoV PLpro, growth phenotype rescue; actives 19% (n = 1,000); shares compounds with SARS PLpro yeast-1; call rule not given here
Hits are given with their value; 0 = inactive; ? = inconclusive; - = no result given; + = active, no number; [ ] = dose if it differs, or a comment. Shown are actives, neighbours in structure and some others; about 15% of the full set was active somewhere. Unless noted, calls follow the shape of the dose curve; as a rule, active = well fitted curve in the direction sought with a large enough effect; inconclusive = small, poorly fitted or top-dose-only effect, or another doubt; inactive = no such curve, though single readings can be large; an effect the other way counts as inactive or inconclusive.

SMILES	Sm TGR inh	SARS PLpro yeast-1	HCV inh	HCMV inh	Pf growth 96h	Pf growth 48h	SARS PLpro yeast-2
COc1ccc(N(CC(=O)Nc2cc(Cl)ccc2OC)S(=O)(=O)c2c(C)noc2C)cc1	0	?	?	0	9.28µM	10.4µM	+
Cc1cccc(NC(=S)NNC(=O)COc2ccc(Cl)cc2Cl)c1	0	10µM	0	0	0	0	+
O=C(COC(=O)c1cnc(Cl)c(Cl)c1)Nc1ccc(S(=O)(=O)N2CCCC2)cc1	0	?	0	0	0	0	0
Cc1ccc(C2CC2C(=O)NNC(=S)Nc2cccc(C)c2)cc1 (configuration not stated)	0	10µM	?	0	?	0	0
O=C(c1ccccc1Cl)N1CCCCC1CCN1CCCCC1 (configuration not stated)	0	-	-	0	-	-	-
CCOc1ccc(CCNC(=O)COC(=O)c2cccc(S(=O)(=O)N3CCCCC3)c2)cc1OCC	0	0	0[8.37 µM]	0	0	0	-
O=C(CC1SC(N2CCCCC2)=NC1=O)Nc1cccc(C(=O)Nc2ncccc2O)c1 (configuration not stated)	0	?	0	0	?	0	0
c1ccc(N2CCN(Cc3ccc4c(c3)OCO4)CC2)nc1	-	-	0	0	-	-	-
Cc1cccc(NC(=O)NCC(c2cccnc2)N2CCOCC2)c1 (configuration not stated)	0	17.8µM	0	0	?	0	0
Cc1ccccc1OCc1nc2ccccc2c(=O)n1/N=C/c1c[nH]c2ccccc12	0	0	?	0	?	0	-
CC[C@@H](C)C(N)C(=O)O (some centres not stated)	-	-	-	-	0	0	-
COc1cc([N+](=O)[O-])cc(/C=N/NC(=O)C(C)Nc2cccc(C)c2)c1O (configuration not stated)	0	?	0	0	0	0	?
COc1cccc(C(=O)CSc2nnc(-c3cc(OC)c(OC)c(OC)c3)o2)c1	0	?	0	0	0	-	?
CCOCCCNC(=O)Cn1cc2c(n1)CCCC2	0	0	0	0	0	0	-
O=c1[nH]c(C2C3CC4CC(C3)CC2C4)nc2ccccc12 (configuration not stated)	0	2.82µM	0	0	?	0	0
CCCC(=O)NC(c1ccc(C)cc1)c1ccc2cccnc2c1O (configuration not stated)	0	?	3.55µM	-	0	3.7µM	+
CCCCSCCCNC(=O)c1cn(C)c2ccc(S(=O)(=O)N3CCCCC3)cc2c1=O	0	-	-	0	-	-	-
COc1cccc(C(=O)O/N=C(\N)c2ccc([N+](=O)[O-])cc2)c1OC	0	0	?	0	?	0	-
O=C(Nc1cc(Cl)cc(Cl)c1)C(NCCO)c1ccccc1 (configuration not stated)	0	?	0	0	0	0	0
CCC1(CC)C(=O)N(C)C(=O)NC1=Nc1ccc(OC)cc1	0	1.78µM	0	0	-	0	0
COc1ccc(N2C(=O)CC(N3CCN(C(=O)c4ccco4)CC3)C2=O)cc1 (configuration not stated)	?	0	0	?	0	0	-
Cc1ccc([C@H]2N[C@]3(CCCN(Cc4ccccc4)C3=O)[C@H]3C(=O)N(C)C(=O)[C@@H]23)cc1	-	-	-	0	-	-	-
Cc1ccc2[nH]cc(C(=O)CCl)c2c1	?	-	25µM	-91	0	?	0
OCCN1CCN(c2cc(C(F)(F)F)nc3c(F)cccc23)CC1	0	0	0	0	0	?	-
CCOC(=O)C1=C(CS(=O)(=O)c2ccc(F)c(C)c2)NC(=O)NC1c1ccccc1OC (configuration not stated)	0	-	-	0	-	-	-
Cc1cc(C)cc(-n2c(C)cc(C(=S)N3CCOCC3)c2C)c1	0	14µM	0	0	0	12µM	+
Cc1ccc(CN2CCN(C3CCC3)CC2CCO)cc1 (configuration not stated)	0	0	0	0	?	0	-
Cc1sc(NC(=O)c2ccccc2)c(C(=O)NC(C)C)c1C	0	?	?	0	0	-	0

Compound activity (PubChem)
